Screens: PubChem, several laboratories
SSB-PriA inh: blocks PriA binding to SSB C-terminal tail | AlphaScreen SSBct-PriA binding, biotinylated peptide | inhibition, % at 33 µM | hit rate 0.6% among 430,000 | AID 1272365; in the data active = inhibition mostly above about 37%, no sharp cut-off; inactive = mostly below about 20%
Yp Topo-I inh: blocks Yersinia pestis topoisomerase I activity; hit rate 0.064% among 360,000; activity, % at 10 µM; Y. pestis Topo-I cleavage product accumulation, plate reader; in the data active = activity above about 50%, passing the limit was not always enough
PfHsp40 yeast: restores yeast growth despite PfHsp40 toxicity. S. cerevisiae expressing PfHsp40, growth rescue, ATP luminescence. hit rate 0.68% among 340,000. growth rescue, % at 12.5 µM. AID 504582; in the data active = growth rescue above about 28%, passing the limit was not always enough;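 note: yeast W303a lacking pdr1 and pdr3 grown in galactose medium; growth measured after three days at 30 °C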
PrP 5UTR inh: inhibition of PrP 5' UTR reporter expression; hit rate 0.35% among 340,000; AID 488862; inhibition, % (test concentration not listed); cell-based PrP 5' UTR mRNA reporter, plate reader; in the data active = inhibition above about 52%
BJeLR lethal: kills HRASV12-expressing BJeLR cells | BJeLR (HRASV12) viability, CellTiter-Glo ATP luminescence, 48 h | inhibition, % (concentration not given with the values) | hit rate 0.17% among 300,000 | AID 1554; in the data active = inhibition above about 50%
PrPC surface inh: reduces human prion protein on the cell surface | P04156 | cell surface PrPC, TR-FRET read-out | inhibition, % at 13.8 µM | hit rate 0.43% among 370,000 | AID 720596; in the data active = inhibition above about 24%
PrP 5UTR single: prion 5' UTR mRNA inhibition, cherry-pick retest; shares compounds with PrP 5UTR inh; cell-based prion protein 5' UTR reporter, plate reader; inhibition, % at 2.5 µM; hit rate 48% among 1,100; AID 504592; in the data active = inhibition above about 54%
Hits are given with their value; n = inactive; x = no result shown. Rows were chosen to be rich in hits. Some 1.7% of all compounds tested hit in one or more screens of this group.

SMILES	SSB-PriA inh	Yp Topo-I inh	PfHsp40 yeast	PrP 5UTR inh	BJeLR lethal	PrPC surface inh	PrP 5UTR single
CC(O)(CNC(=O)c1ccc2ncsc2c1)C1CC1 (stereo not given)	n	x	x	x	x	x	x
CCn1c(O)c(N=Nc2ccc3ccccc3n2)c2ccccc21	n	n	n	n	n	n	x
CCOC(=O)C(C)Oc1cccc2c(=O)n(CC(=O)NCCc3ccccc3)ccc12 (stereo not given)	n	n	n	n	n	n	x
CC(C)Oc1ccc(C(=O)N2CCC(c3nnc(C(F)(F)F)o3)CC2)cc1	n	x	x	x	x	x	x
Cc1ccc(S(=O)(=O)N2C(=O)CCC2C(=O)Nc2ccc3c(c2)OCCO3)cc1 (stereo not given)	96	n	n	n	n	n	x
COc1cccc(N(C(=O)c2cnccn2)C(C(=O)NC2CCCCC2)c2ccc(Cl)cc2)c1 (stereo not given)	n	n	n	n	n	n	x
O=C(O)Cc1sc(Nc2ccc(Cl)cc2)nc1-c1cccs1	n	x	n	88.3	n	n	n
CC(C)c1ccc(OCC(=O)NNC(=O)c2cnccn2)cc1	n	n	n	62	n	n	n
CCNC(=S)NNC(=O)c1cc(-c2ccccc2C)nc2ccccc12	n	n	n	n	n	x	x
O=[N+]([O-])c1ccc(O)c(/C=N/Nc2ccccn2)c1	x	n	308.4	54.1	n	n	58.3
Cc1noc(C2(NC(=O)[C@@H]3COc4ccccc4O3)CCCCC2)n1	n	x	x	x	x	x	x
CC(C)(C)c1ccc(C(=O)N2CCNCC2)cc1	n	n	n	n	n	n	x
S=C(Nc1ccccc1)Nc1ccc(OCc2ccc(Cl)cc2Cl)cc1	n	n	n	89	n	n	87
O=C1C=CC2=C3c4cc(O)c(O)cc4CC3(O)COC2=C1O (stereo not given)	n	n	n	n	x	25.2	x
CC(C)c1ccccc1NC(=S)N1CCN(S(=O)(=O)c2cccs2)CC1	n	n	n	87	n	n	n
O=C(Cn1nnn(-c2ccc(NS(=O)(=O)C3CC3)cc2)c1=O)N1CCOCC1	n	x	x	x	x	x	x
O=C(Nc1cc2ccccc2oc1=O)c1ccccc1	n	n	n	57	n	n	63
CC1=CC(=O)C=C/C1=C(\c1ccc(O)cc1C)c1ccccc1S(=O)(=O)O	n	x	x	x	x	x	x
O=C(C1CC1)N1CCN(Cc2nc3ccccc3[nH]2)CC1	n	x	x	x	x	x	x
CC(=O)Nc1nc(SCC(=O)N2CC(C)OC(C)C2)[nH]c(=O)c1NC(=O)c1ccccc1 (stereo not given)	n	x	x	x	x	x	x
Cc1ccc(Cl)c2sc(N3CCN(C(=O)[C@@H]4COc5ccccc5O4)CC3)nc12	n	x	x	x	x	x	x
Cc1nc2c(-c3ccc(Cl)cc3)cnn2c(N)c1-c1ccc(F)cc1	n	n	n	56	n	n	n
COc1cc2cc(C(=O)N3CC(COS(C)(=O)=O)c4ccc(O)cc43)[nH]c2c(OC)c1OC (stereo not given)	n	n	63.4	96.5	x	x	97.5
COc1ccc(-c2nn3c(-c4n[nH]c5c4CCC5)nnc3s2)cc1	x	x	x	x	x	n	x
Cc1cccc(NC(=S)N/N=C/C(C)c2ccccc2)c1C (stereo not given)	x	n	n	59	n	n	n
SMILES	SSB-PriA inh	Yp Topo-I inh	PfHsp40 yeast	PrP 5UTR inh	BJeLR lethal	PrPC surface inh	PrP 5UTR single
Cc1ccccc1-n1ncc2c(C3CC3)nn(CC(=O)Nc3ccccc3F)c(=O)c21	n	x	x	x	x	x	x
Cc1cc(C=C2C(=O)c3ccccc3C2=O)c(C)n1-c1ccccc1	n	n	n	75	n	n	62
Cc1nc(N)nc(N)c1-c1ccc(Cl)c(Cl)c1	n	n	n	58	x	n	n
Cc1ccc(C2(SCC(N)C(=O)O)c3ccccc3-c3ccccc32)cc1 (stereo not given)	n	n	n	88.9	x	n	n
CCCC(=O)NCC(=O)Nc1cnc(N2CCN(c3ccccc3)CC2)nc1	n	x	x	x	x	x	x
c1ccc(C(c2nnnn2Cc2ccco2)N2CCN(c3nc4ccccc4s3)CC2)cc1 (stereo not given)	n	n	n	n	n	n	x
COc1ccc(-c2nsc3c(N4CCCCC4)ncnc23)cc1	n	n	n	72.2	n	n	70.0
Cc1nc2c(-c3ccc(F)cc3)cnn2c(N)c1-c1ccccc1	n	n	n	68	n	n	n
O=c1c2c(cnn2-c2ccccc2)c(C2CC2)nn1Cc1ccccc1Cl	n	x	x	x	x	x	x
CN(C)S(=O)(=O)c1ccc(NC(=O)c2cc(-c3cccs3)nc3ccccc23)cc1	n	n	n	n	n	n	x
CCOC(=O)C(C)Oc1cccc2c(=O)n(CC(=O)NCc3ccccc3)ccc12 (stereo not given)	n	n	n	75	n	n	88
Cc1cc(NC(=O)CCCSc2ccc(NC(=O)c3ccco3)nn2)no1	n	x	x	x	x	x	x
O=C(Nc1nc(C(=O)Nc2cccc3nsnc23)co1)c1ccccc1	n	x	x	x	x	x	x
COc1ccc(Nc2nc(-c3cc4cccc(OC)c4oc3=O)cs2)cc1	n	n	n	n	n	n	x
CSc1ccc(CN(C)C(C)C(=O)Nc2ccc(F)c(F)c2F)cc1 (stereo not given)	n	n	n	53	n	n	n
COc1c(C)cc(C(=O)C2CCCN(C(=O)c3ccc4[nH]ccc4c3)C2)cc1C (stereo not given)	n	n	n	77.9	n	n	n
NC(=O)c1cc2c3ccccc3ccn2c1-c1ccccc1	n	n	n	72	n	n	90
O=C(Cc1cccc2ccccc12)N(Cc1cccnc1)c1nc2ccc(Br)cc2s1	n	x	x	x	x	x	x
CCn1c(SCC(=O)Nc2ccc(F)cc2F)nnc1-c1cccn(C)c1=O	n	x	x	x	x	x	x
O=C(CN1CCN(C(=O)c2ccc3c(c2)OCO3)CC1)c1ccco1	n	x	x	x	x	x	x
COC(=O)c1ccc(CCc2cc(O)ccc2O)cc1	n	n	n	n	x	x	x
Cc1ccc(OCCC(=O)OCC(=O)c2c(N)n(CC(C)C)c(=O)n(C)c2=O)cc1	n	n	n	89	x	n	n
CC(C)S(=O)(=O)N1CCN(C[C@H](O)C2CC2)CC1	n	x	x	x	x	x	x
